# Results filed as inconclusive are left out. A call without a number means that no potency is given here. A number with no mark means an inactive call. Calls of active or inactive are those of the source. The call rests on the fitted dose curve; in most records, active means well fitted curve in the direction sought with a large enough effect; inconclusive means small, poorly fitted or top-dose-only effect, or another doubt; inactive means no such curve, though single readings can be large; an effect the other way counts as inactive or inconclusive.
# Columns and labels:
# [1] = biological target: Cellular tumor antigen p53 (Homo sapiens) (UniProt P04637); assay: Primary qHTS for small molecule compounds that upregulate eGFP-tagged delta133p53alpha (in N-terminal) cells. (AID 2060322); conditions: NCI-H358 eGFP-delta133p53alpha fluorescence, 24 h; activation: active compounds read high; further: nearly all actives have a fitted effect of over 75% in size; further: potency means the concentration at half of the fitted maximal effect; on activation: series mostly up to about 56 µM
# Sequence of Cellular tumor antigen p53 (Homo sapiens) (P04637 whole entry, looked up): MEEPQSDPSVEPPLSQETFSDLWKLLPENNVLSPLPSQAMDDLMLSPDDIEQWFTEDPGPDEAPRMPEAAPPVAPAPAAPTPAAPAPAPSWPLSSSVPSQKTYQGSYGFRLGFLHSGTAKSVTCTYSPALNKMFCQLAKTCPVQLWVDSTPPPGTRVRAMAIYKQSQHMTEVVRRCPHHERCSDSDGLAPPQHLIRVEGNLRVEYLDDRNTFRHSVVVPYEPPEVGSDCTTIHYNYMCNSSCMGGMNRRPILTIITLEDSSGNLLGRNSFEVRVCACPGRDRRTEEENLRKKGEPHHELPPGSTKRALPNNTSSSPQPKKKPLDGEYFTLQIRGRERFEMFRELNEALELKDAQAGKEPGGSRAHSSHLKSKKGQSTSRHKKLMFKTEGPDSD
# Summary of the method: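 NCI-H358 cells pre-induced 24 h with 10 ng/ml doxycycline to express N-terminal eGFP-delta133p53alpha, then dosed 24 h at 37C without doxycycline; fixed, Hoechst-stained, GFP intensity by laser scanning cytometry, normalized to DMSO (0%) and 57.5 uM 5-azacytidine (100%).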
# [2] = biological target: Aldehyde dehydrogenase, mitochondrial (Homo sapiens) (UniProt P05091); assay: qHTS for Inhibitors of the Aldehyde Dehydrogenase Family (ALDH2) Primary screen (AID 2061308); further: nearly all actives have a fitted effect of over 55% in size
SMILES,activation [1],Potency [2],Potency [1]
CC/C=C\CCO[C@@H]1O[C@H](CO[C@@H]2OC[C@H](O)[C@H](O)[C@H]2O)[C@@H](O)[C@H](O)[C@H]1O,-3.57%,inactive,
C[C@]1(C2CCCC2)Cc2cc(OCC(=O)O)c(Cl)c(Cl)c2C1=O,-3.67%,inactive,
C(#Cc1nc2ncccc2nc1OCCN1CCCC1)c1ccccc1,,inactive,6.75 µM (active)
CC1(C)CC2C=C(C(=O)O)C3COC(=O)C(O)(CO)C23C1 (stereo not given),-13%,inactive,
N#Cc1cnc2c(Cl)cc(NCc3cn(CCN4CCCCCC4)nn3)cc2c1Nc1ccc(F)c(Cl)c1,,inactive,4.26 µM (active)
C=C1CC[C@@H]2[C@](C)(CO)[C@H](O)CC[C@@]2(C)[C@@H]1CC(O)C1=CCOC1=O (stereo not given in full),-5.34%,inactive,
C=C1[C@H]2[C@H](O[C@@H]3O[C@H](COC(=O)/C=C/c4cc(OC)c(O)c(OC)c4)[C@@H](O)[C@H](O)[C@H]3O)OC=C(C(=O)O)[C@H]2C[C@@H]1O,-10.7%,inactive,
COc1cc(/C=C/C(=O)O[C@H]2[C@@H]3C=CO[C@@H](O[C@@H]4O[C@H](CO)[C@@H](O)[C@H](O)[C@H]4O)[C@@H]3[C@@]3(CO)O[C@@H]23)ccc1O,-2.29%,inactive,
C/C=C(\C)C(=O)OC1C(C)C2(O)C(C=C(CO)CC3(O)C(=O)C(C)=CC32)C2C(C)(C)C12OC(C)=O (stereo not given),8.93%,inactive,
CC(C)(O)C1OC1C1=CC(=O)C2(C)OC2C1O (stereo not given),1.79%,inactive,
CC1=CC(=O)CC(C)(C)C1CO[C@@H]1O[C@H](CO)[C@@H](O)[C@H](O)[C@H]1O (stereo not given in full),6.25%,inactive,
C=C[C@H]1[C@H](O[C@@H]2O[C@H](CO)[C@@H](O)[C@H](OC(=O)/C=C/c3ccc(O)c(OC)c3)[C@H]2O)OC=C2C(=O)OCC[C@]21O,-1.53%,inactive,
CC(/C=C/C1(O)C(C)CC(O)CC1(C)C)OC1OC(CO)C(O)C(O)C1O (stereo not given),-12.2%,inactive,
O=C(OC[C@H]1O[C@@H](Oc2ccccc2COC(=O)C2(O)C=CCCC2O)[C@H](O)[C@@H](O)[C@@H]1O)c1ccccc1 (stereo not given in full),-15.3%,inactive,
COc1cc(/C=C/C=O)cc(OC)c1O[C@@H]1O[C@H](CO)[C@@H](O)[C@H](O)[C@H]1O,-14.3%,inactive,
COC(=O)C1=COC(O[C@@H]2O[C@H](CO)[C@@H](O)[C@H](O)[C@H]2O)/C(=C\COC(=O)c2ccc(OC3OC(CO)C(O)C(O)C3O)c(OC)c2)C1CC(=O)OCCc1ccc(O)cc1 (stereo not given in full),-11.5%,inactive,
C[C@@H]1O[C@@H](O[C@H]2[C@@H]3C=CO[C@@H](O[C@@H]4O[C@H](CO)[C@@H](O)[C@H](O)[C@H]4O)[C@@H]3[C@@]3(CO)O[C@@H]23)[C@H](O)[C@H](OC(=O)/C=C/c2ccc(O)c(O)c2)[C@H]1O,2.29%,inactive,
COc1cc(C2Oc3c(OC)cc(/C=C/C(=O)OC[C@H]4O[C@@H](OC(C)(C)C(=O)O)[C@H](O)[C@@H](O)[C@@H]4O)cc3C2CO)ccc1O (stereo not given in full),-9.16%,inactive,
C=C1C(=O)OC[C@@H]1C/C=C(\C)CC1CC(C)C(=O)O1 (stereo not given in full),,inactive,23.9 µM (active)
CC1(C(=O)O)CC[C@]2(C(=O)OC3OC(CO)C(O)C(O)C3O)CC[C@]3(C)C(=CCC4[C@@]5(C)CC[C@H](OC6OCC(O)C(O)C6OC6OC(CO)C(O)C(O)C6O)C(C)(C)C5CC[C@]43C)C2C1 (stereo not given in full),-5.34%,inactive,
COc1cc(/C=C/C(=O)OC[C@H]2O[C@@H](OC3CC(C)=C(C(=O)O)C(C)(C)C3)[C@H](O)[C@@H](O)[C@@H]2O)cc(OC)c1O (stereo not given in full),-16.8%,inactive,
C=CCC1=C[C@]2(OC)[C@H](C)[C@@H](c3ccc(O)c(OC)c3)O[C@]2(OC)CC1=O,-15.2%,inactive,
COc1cc2ncnc(Nc3ccc(O)cc3)c2cc1OC,4.46%,inactive,
O=C(O)CCc1nccc2c1[nH]c1ccccc12,8.93%,inactive,
CC1=C2C[C@H]3OC(=O)[C@H](O)[C@@]4(O)[C@@H](C)[C@@H](O)[C@H](O)C([C@@]2(C)[C@H](O)[C@@H](O)C1)[C@@]34C (stereo not given in full),-11.5%,inactive,
